Results filed as inconclusive are left out. Calls of active or inactive are those of the source. Unless noted, calls come from the whole dose curve; as a rule, active = well fitted curve in the direction sought with a large enough effect; inconclusive = small, poorly fitted or top-dose-only effect, or another doubt; inactive = no such curve, though single readings can be large; an effect the other way counts as inactive or inconclusive.
Experiments:
[1] = target: Cytochrome P450 1A2 (Homo sapiens) (UniProt P05177); assay: p450-cyp1a2 (AID 410; calls by dose curve; note: potency is the fitted concentration of half-maximal effect)
In short: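 Luminescent demethylation readout: Luciferin-ME (100uM, equal to Km) turned over by 20nM CYP1A2 for 60 min at room temperature after NADPH regeneration addition, following 10 min compound preincubation. Normalization used 57 uM furafylline as full inhibition.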

[2] = target: Glucocorticoid receptor (Homo sapiens) (UniProt P04150); assay: GR-GFP Redistribution (AID 450;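 active = compounds whose dose series gives a full or clear partial fitted curve of increased nuclear translocation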; note: potency is the fitted concentration of half-maximal effect); conditions: U2OS GR-GFP nuclear translocation, laser cytometry, 2 h
[3] = target: Glucocorticoid receptor (Homo sapiens) (UniProt P04150); assay: GR-EFC Redistribution (AID 451; calls by dose curve; note: potency is the fitted concentration of half-maximal effect); conditions: CHO-K1 GR-EFC translocation, beta-gal luminescence, 2 h
In short: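 CHO-K1 cells stably expressing nuclear-localized β-gal enzyme acceptor and GR fused C-terminally to the enzyme donor fragment; ligand-driven nuclear translocation restores β-gal by complementation. Compounds titrated up to 46 uM final, 2 h at 37 °C; luminescence read.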

[4] = target: Mitogen-activated protein kinase 10 (Mus musculus) (UniProt Q61831); assay: JNK3 AlphaScreen Assay (AID 530; active = well fitted curve in either direction with a large enough effect, not every such curve was filed as active;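 note: kinase came from lysate of stimulated human HepG2 cells; signal reports phosphorylation of biotinylated GST-cJun 1-79 at Ser73 with 10 µM ATP; % is set by controls: 0 for no effect and ±100 for the full control effect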)
In short: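 Phosphorylation of biotinylated GST-cJun(1-79) at Ser73 is measured by AlphaScreen proximity luminescence. Enzyme is JNK3 in HepG2 lysates activated with interleukin-1beta and tumor necrosis factor alpha; ATP is 10 uM final.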

[5] = target: 3',5'-cyclic-AMP phosphodiesterase 4B (Homo sapiens) (UniProt Q07343); assay: qHTS Assay for Inhibitors of PDE-IV (AID 607; active = well fitted activation curve with a large enough effect in the main read-out, with a control signal flat, not every such curve was filed as active; note: % of control where 0% means no effect)
In short: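 Live HEK293 cells with a modified cyclic nucleotide-gated (CNG) channel report intracellular cAMP via membrane-potential dye fluorescence (ex 535/em 590 nm). Endogenous PDE-IV was targeted. Compounds were tested at up to 22.9 uM final; RO 20-1724 100 uM served as control.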

[6] = target: Cytochrome P450 3A4 (Homo sapiens) (UniProt P08684); assay: qHTS Assay for Activators of Cytochrome P450 3A4 (AID 885); note: nearly all actives have a fitted effect of over 65% in size
In short: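 Using 20nM recombinant human CYP3A4 in potassium phosphate (200mM), substrate Luciferin-PPXE at 25uM, luminescent luciferin detection followed a 60-min RT NADPH reaction; data scaled to 57 uM ketoconazole.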

[7] = qHTS Assay for Identification of Small Molecule Agonists for Hypoxia Response Element Signaling Pathway (AID 914; active = well fitted activation curve with a large enough effect in the signal ratio, with a control signal flat, not every such curve was filed as active; the % refers to the signal ratio; note: potency is the fitted concentration of half-maximal effect); conditions: ME-180 HRE-bla reporter, beta-lactamase ratio, CoCl2, 17 h; activation: stronger effect = higher value
In short: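 Positive modulation of EC50 CoCl2-induced hypoxia response element signaling is measured in ME-180 cells with a beta-lactamase reporter. Compounds are titrated, incubation runs 17 hours, and %Activity derives from the blue/green ratio.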

[8] = qHTS Assay for Lipid Storage Modulators (AID 1519; calls by dose curve); conditions: Drosophila S3 cells, BODIPY lipid droplet/cell ratio, laser cytometry, cells loaded with oleic acid; for activity change, negative = inhibition: at 57.5 µM (top of the series)
In short: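 Cells seeded at 5,000 per well were treated with compounds over a concentration series and loaded with oleic acid (400 uM, as added). Lipid droplet fluorescence (488 nm excitation, 500-530 nm channel) was read by laser-scanning cytometry and normalized to 20 uM Triacsin C.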

[9] = target: Dual specificity protein kinase CLK4 (Homo sapiens) (UniProt Q9HAZ1); assay: qHTS Assay for Inhibitors of CDC-like Kinase 4 (Kinase-Glo Assay) (AID 1770); note: nearly all actives have a fitted effect of over 65% in size; note: potency is the fitted concentration of half-maximal effect
In short: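 Recombinant human Clk4 (25 nM) phosphorylated RS repeat peptide (100 uM) with 1 uM ATP in Tris pH 7.5/MgCl2/EGTA/DTT/Triton buffer for 4.5 h at room temperature. Residual ATP was quantified by Kinase-Glo luciferase luminescence.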

[10] = target: Dual specificity protein kinase CLK4 (Homo sapiens) (UniProt Q9HAZ1); assay: qHTS Assay for Inhibitors of CDC-like Kinase 4 (ADP-Glo Assay) (AID 1771); note: nearly all actives have a fitted effect of over 70% in size; note: potency is the fitted concentration of half-maximal effect
In short: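 ADP production was read by ADP-Glo luminescence after residual ATP depletion, following 1 h room-temperature reaction of 25 nM Clk4, 1 uM ATP and 100 uM RS peptide with MgCl2, EGTA, DTT and Triton X-100.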

[11] = target: Dual specificity protein kinase CLK4 (Homo sapiens) (UniProt Q9HAZ1); assay: qHTS Assay for Inhibitors of CDC-like Kinase 4 (ADP-FP Assay) (AID 1795); note: % is set by controls: 0 for no effect and ±100 for the full control effect; nearly all actives have a fitted effect of over 60% in size
In short: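 Recombinant human Clk4 (6.25 nM) phosphorylated RS repeat peptide (100 uM) with 1 uM ATP in Tris pH 7.5/MgCl2/EGTA/DTT/Triton buffer for one hour. ADP was quantified by Transcreener competitive fluorescence polarization against an ADP calibration curve.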

[12] = target: Ubiquitin carboxyl-terminal hydrolase 1 (Homo sapiens) (UniProt O94782); assay: Inhibitors of USP1/UAF1: Pilot qHTS (AID 504865); note: nearly all actives have a fitted effect of over 35% in size; note: potency is the fitted concentration of half-maximal effect
In short: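 USP1/UAF1 complex (1nM) preincubated with compound 15 min at room temperature, then Ub-Rho substrate (150nM final) added. Fluorescence read kinetically at 480/540 nm, 6 reads every 60 seconds. Buffer: 50mM HEPES pH 7.8, 0.5mM EDTA, 0.1 mg/ml BSA, 1mM TCEP, 0.01% Tween-20.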

[13] = Primary qHTS for small molecule stabilizers of the endoplasmic reticulum resident proteome: Secreted ER Calcium Modulated Protein (SERCaMP) assay (AID 1508630); note: % is set by controls: 0 for no effect and ±100 for the full control effect
In short: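 The SH-SY5Y reporter protocol was run at 3 concentrations up to 38.3 uM (primary) or 11 concentrations (follow-up): 16 h compound, 100 nM thapsigargin for 4 h, then extracellular luciferase luminescence.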

[14] = AP1 Signaling Pathway (AID 357; active = well fitted curve in either direction with a large enough effect, not every such curve was filed as active;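 note: ME-180 reporter cells stimulated with EGF at its EC50 level; % is set by controls: 0 for no effect and ±100 for the full control effect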); conditions: ME-180 AP-1-bla reporter, EGF-induced, beta-lactamase ratio, 5 h; at 7.69 µM (top of the series) unless noted
In short: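 Modulation of EGF-driven AP-1 transcription was assessed with a beta-lactamase reporter in ME-180 cells. Compound and EC50 EGF were co-incubated 5 hours at 37 °C before 2.5-hour CCF4 loading at room temperature and dual-emission reading.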

[15] = NFAT Signaling Pathway (AID 444; active = well fitted curve in either direction with a large enough effect, not every such curve was filed as active;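 note: carbachol stimulus at about its EC50 of 1 µM final; % is set by controls: 0 for no effect and ±100 for the full control effect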); conditions: Jurkat NFAT-bla M1, carbachol, beta-lactamase ratio, 5 h; at 7.69 µM (top of the series) unless noted
In short: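 Jurkat cells carrying an NFAT-driven β-lactamase reporter and co-transfected muscarinic M1 receptor were treated with compound plus carbachol (1 uM final, an EC50 level) for 5 h at 37 °C. CCF4 loading followed for 1 h at RT; 460/530 nm ratio gave %activity.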

[16] = Stat Signaling Pathway (AID 446; active = well fitted curve in either direction with a large enough effect, not every such curve was filed as active); conditions: ME-180 (cervical carcinoma) SIE beta-lactamase reporter, IL-6 stimulated, 5 h; at 7.69 µM (top of the series) unless noted
In short: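 Overnight-plated ME-180 cells bearing a STAT Inducible Element beta-lactamase reporter; 5 h co-exposure to compound and 40 pM IL-6; values normalized to 300 pM IL-6 and 125 nM JAK inhibitor controls.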

[17] = target: Lysosomal acid glucosylceramidase (Homo sapiens) (UniProt P04062); assay: Glucocerebrosidase-p2 (AID 348; in the data active = potency below about 10 µM; note: potency is the fitted concentration of half-maximal effect); conditions: purified GBA, blue fluorogenic substrate, 40 min
In short: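 Normal human glucocerebrosidase (0.2 nM) with blue fluorogenic substrate (80 uM final) in citrate/phosphate pH 5.9 with 10mM sodium taurocholate, 0.01% tween-20; 40 min RT, NaOH/glycine stop; fluorescence Ex 365/Em 440; AC50 from a titration from 0.6 nM upwards.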

[18] = target: Cytochrome P450 2C9 (Homo sapiens) (UniProt P11712); assay: qHTS Assay for Inhibitors and Substrates of Cytochrome P450 2C9 (AID 883); note: % is set by controls: 0 for no effect and ±100 for the full control effect; nearly all actives have a fitted effect of over 60% in size
In short: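 Human CYP2C9 (10nM) hydroxylated Luciferin-H (100uM, at its KM) to luciferin in 25mM KPO4. Compound was preincubated 10 min at 37C, then NADPH regeneration started a 60 min reaction at 37C. Luminescence was read after detection reagent, normalized to 57uM sulphaphenazole.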

[19] = target: Cytochrome P450 3A4 (Homo sapiens) (UniProt P08684); assay: qHTS Assay for Inhibitors and Substrates of Cytochrome P450 3A4 (AID 884); note: nearly all actives have a fitted effect of over 50% in size; note: potency is the fitted concentration of half-maximal effect
In short: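 Luminescent readout of luciferin produced by CYP3A4 (20 nM) dealkylation of Luciferin-PPXE, 25 uM (its KM). NADPH-driven reaction ran 60 min at RT after 10 min compound preincubation; data scaled to 57 uM ketoconazole as 100% inhibition.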

[20] = target: Cytochrome P450 2C19 (Homo sapiens) (UniProt P33261); assay: qHTS Assay for Inhibitors and Substrates of Cytochrome P450 2C19 (AID 899); note: nearly all actives have a fitted effect of over 60% in size; note: potency is the fitted concentration of half-maximal effect
In short: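 Human CYP2C19 (5nM) with Luciferin-H EGE at 10uM (its KM) in 50mM KPO4 was preincubated with compound for 10 min at 37C. NADPH regeneration started a 60 min 37C reaction. Luciferin was read by luminescence, normalized to 57uM ketoconazole.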

[21] = measured here: cell count channel max response
[22] = measured here: lipid channel max response

Chain of 3',5'-cyclic-AMP phosphodiesterase 4B (Homo sapiens) (Q07343 whole entry, looked up): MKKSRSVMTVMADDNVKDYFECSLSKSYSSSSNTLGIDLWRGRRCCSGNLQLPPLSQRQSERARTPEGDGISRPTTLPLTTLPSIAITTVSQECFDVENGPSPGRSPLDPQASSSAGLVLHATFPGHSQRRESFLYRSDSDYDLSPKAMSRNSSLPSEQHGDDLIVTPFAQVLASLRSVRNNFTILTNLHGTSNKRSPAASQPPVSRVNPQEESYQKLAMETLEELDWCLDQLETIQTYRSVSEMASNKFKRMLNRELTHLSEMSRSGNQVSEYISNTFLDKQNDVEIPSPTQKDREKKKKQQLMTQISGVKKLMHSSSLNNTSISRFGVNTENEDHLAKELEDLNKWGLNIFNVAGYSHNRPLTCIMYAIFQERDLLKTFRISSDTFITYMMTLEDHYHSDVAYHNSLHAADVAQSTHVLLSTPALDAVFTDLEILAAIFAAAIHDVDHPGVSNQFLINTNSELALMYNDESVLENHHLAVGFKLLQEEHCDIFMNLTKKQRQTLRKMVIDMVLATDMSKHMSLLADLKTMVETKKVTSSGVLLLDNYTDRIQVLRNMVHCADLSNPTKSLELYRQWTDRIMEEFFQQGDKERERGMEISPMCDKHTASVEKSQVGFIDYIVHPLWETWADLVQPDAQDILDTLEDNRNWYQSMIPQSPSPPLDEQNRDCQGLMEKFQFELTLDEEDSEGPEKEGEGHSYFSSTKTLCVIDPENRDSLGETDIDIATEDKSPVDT
Chain of Ubiquitin carboxyl-terminal hydrolase 1 (Homo sapiens) (O94782 whole entry, looked up): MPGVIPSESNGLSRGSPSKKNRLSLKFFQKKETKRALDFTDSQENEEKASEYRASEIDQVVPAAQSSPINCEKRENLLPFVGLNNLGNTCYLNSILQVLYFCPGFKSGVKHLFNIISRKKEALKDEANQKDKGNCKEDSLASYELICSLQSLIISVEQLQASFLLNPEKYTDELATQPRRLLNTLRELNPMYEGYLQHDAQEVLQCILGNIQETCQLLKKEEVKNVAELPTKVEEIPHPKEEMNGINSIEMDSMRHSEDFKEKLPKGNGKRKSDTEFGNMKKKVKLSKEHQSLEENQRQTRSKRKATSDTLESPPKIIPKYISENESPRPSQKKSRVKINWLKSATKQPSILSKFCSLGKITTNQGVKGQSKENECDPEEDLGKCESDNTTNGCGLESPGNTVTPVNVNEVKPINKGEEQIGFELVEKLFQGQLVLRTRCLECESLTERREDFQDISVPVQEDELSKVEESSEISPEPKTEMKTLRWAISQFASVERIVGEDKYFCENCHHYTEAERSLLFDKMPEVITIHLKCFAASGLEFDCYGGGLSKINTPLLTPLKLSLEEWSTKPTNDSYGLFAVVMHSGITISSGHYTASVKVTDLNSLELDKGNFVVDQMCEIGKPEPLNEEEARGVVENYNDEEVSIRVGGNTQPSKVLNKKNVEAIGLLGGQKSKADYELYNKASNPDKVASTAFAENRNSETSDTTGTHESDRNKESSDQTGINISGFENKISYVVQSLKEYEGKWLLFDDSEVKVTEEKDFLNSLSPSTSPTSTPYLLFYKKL
Chain of Dual specificity protein kinase CLK4 (Homo sapiens) (Q9HAZ1 whole entry, looked up): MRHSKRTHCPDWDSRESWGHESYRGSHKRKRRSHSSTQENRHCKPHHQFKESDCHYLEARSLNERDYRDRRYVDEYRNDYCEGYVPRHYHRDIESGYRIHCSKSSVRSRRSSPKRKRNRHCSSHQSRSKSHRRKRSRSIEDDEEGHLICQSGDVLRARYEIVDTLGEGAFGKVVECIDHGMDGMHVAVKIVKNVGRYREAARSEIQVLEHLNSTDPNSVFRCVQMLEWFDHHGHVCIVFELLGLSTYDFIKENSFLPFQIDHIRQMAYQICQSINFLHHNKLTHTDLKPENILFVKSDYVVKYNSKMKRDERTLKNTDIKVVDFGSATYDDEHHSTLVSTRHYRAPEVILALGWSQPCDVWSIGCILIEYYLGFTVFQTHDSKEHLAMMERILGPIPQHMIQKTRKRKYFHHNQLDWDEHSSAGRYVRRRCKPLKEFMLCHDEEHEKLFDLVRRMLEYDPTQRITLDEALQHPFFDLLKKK
Chain of Glucocorticoid receptor (Homo sapiens) (P04150 whole entry, looked up, the tested form may be a part): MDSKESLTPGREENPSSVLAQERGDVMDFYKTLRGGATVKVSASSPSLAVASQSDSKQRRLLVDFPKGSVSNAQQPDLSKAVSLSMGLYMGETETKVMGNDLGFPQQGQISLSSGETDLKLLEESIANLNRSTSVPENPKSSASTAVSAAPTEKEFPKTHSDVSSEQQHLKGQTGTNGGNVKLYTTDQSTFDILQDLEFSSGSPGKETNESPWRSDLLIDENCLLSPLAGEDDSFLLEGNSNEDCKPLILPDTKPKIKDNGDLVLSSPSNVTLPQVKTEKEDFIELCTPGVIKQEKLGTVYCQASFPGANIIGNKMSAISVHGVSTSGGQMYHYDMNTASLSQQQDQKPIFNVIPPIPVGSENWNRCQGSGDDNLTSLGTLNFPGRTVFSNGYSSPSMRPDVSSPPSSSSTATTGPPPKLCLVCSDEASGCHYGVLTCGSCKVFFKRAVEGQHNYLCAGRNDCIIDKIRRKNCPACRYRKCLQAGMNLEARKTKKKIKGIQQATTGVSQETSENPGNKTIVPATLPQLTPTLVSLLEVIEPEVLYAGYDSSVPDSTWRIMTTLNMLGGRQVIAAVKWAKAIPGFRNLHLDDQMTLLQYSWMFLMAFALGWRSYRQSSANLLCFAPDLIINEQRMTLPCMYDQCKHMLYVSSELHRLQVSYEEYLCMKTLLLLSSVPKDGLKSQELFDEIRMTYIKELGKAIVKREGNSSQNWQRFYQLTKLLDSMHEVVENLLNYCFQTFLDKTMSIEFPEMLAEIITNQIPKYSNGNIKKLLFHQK
Chain of Lysosomal acid glucosylceramidase (Homo sapiens) (P04062 whole entry, looked up): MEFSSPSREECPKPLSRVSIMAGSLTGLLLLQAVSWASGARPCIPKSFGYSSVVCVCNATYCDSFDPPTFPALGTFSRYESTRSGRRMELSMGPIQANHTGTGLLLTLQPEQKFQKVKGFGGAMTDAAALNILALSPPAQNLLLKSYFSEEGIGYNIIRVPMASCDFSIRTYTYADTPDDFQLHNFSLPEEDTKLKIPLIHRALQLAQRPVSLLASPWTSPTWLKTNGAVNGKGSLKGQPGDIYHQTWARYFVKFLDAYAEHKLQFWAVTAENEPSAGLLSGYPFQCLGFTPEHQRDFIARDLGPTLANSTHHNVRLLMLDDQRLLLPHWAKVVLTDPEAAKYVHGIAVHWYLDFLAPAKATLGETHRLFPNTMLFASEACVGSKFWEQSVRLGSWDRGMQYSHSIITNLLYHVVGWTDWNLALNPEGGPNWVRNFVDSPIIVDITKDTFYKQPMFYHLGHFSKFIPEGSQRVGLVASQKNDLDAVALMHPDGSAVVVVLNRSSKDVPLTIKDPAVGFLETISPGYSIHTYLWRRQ
Chain of Cytochrome P450 3A4 (Homo sapiens) (P08684 whole entry, looked up): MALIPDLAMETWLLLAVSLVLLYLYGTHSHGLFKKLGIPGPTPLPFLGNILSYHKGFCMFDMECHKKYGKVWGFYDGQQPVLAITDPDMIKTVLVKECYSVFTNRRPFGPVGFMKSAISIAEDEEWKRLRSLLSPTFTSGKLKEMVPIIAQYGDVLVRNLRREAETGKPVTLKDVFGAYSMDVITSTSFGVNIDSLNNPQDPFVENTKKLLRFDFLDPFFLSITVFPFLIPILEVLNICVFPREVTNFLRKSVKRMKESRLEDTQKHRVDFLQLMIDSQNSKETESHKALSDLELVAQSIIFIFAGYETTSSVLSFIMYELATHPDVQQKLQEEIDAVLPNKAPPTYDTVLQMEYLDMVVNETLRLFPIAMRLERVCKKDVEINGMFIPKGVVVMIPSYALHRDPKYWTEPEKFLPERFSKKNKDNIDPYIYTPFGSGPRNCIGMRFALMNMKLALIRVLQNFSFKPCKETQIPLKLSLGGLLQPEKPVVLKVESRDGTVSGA
Chain of Cytochrome P450 1A2 (Homo sapiens) (P05177 whole entry, looked up): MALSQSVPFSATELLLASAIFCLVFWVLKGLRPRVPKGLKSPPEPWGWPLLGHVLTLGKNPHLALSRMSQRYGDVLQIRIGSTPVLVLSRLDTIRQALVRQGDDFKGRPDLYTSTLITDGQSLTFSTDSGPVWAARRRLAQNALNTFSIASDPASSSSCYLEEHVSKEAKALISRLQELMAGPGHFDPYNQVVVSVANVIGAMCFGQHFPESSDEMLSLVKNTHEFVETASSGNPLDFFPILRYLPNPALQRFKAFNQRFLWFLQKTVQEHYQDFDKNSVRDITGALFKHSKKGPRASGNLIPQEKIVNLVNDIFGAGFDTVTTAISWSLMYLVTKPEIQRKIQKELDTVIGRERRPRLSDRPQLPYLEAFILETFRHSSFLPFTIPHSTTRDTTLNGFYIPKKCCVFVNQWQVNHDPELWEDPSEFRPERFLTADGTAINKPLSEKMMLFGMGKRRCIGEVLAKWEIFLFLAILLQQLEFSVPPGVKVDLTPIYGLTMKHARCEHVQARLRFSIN
Chain of Cytochrome P450 2C19 (Homo sapiens) (P33261 whole entry, looked up): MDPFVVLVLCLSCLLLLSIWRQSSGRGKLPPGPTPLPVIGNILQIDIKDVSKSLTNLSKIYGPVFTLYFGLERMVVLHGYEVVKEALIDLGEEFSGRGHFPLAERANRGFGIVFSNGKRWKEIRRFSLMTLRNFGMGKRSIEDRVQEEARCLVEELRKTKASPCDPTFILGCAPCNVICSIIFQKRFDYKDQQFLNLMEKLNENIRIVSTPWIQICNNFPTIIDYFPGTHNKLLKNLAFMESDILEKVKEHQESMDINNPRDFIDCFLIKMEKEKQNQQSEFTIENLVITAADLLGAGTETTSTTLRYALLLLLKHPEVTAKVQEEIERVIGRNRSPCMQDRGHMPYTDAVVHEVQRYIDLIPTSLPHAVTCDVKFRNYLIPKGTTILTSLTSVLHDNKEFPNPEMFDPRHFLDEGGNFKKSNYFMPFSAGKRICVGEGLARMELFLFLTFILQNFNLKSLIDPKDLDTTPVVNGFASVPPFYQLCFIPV

CCNc1ncc2nc(-c3cccs3)c(=O)n(C)c2n1
inactive: Potency [2] > 9.22 µM | Potency [3] > 46 µM | outcome [4] | Potency [5] | Potency [6] | activity change, negative = inhibition [8] -12.5% | Potency [9] | Potency [10] | Potency [11] | Potency [12] | Potency [13]
active: Potency [1] 1.58 µM | Potency [7] 3.16 µM
-11.1%: max response [8, 22]
3.66%: max response [8, 21]

N#CCCn1c(=O)c(-c2ccc(F)cc2)nc2cnc(N3CCOCC3)nc21
inactive: activity change, negative = inhibition [14] -0.71% | activity change, negative = inhibition [15] 13.6% | activity, negative = inhibition [16] 10.6% | Potency [2] > 9.22 µM | Potency [3] > 46 µM | outcome [4] | Potency [5] | activity change, negative = inhibition [8] 3.46% | Potency [9] | Potency [10] | Potency [11] | Potency [12] | Potency [13]
23%: max response [8, 22]
20.8%: max response [8, 21]

COc1ccc(-n2c(=O)c(-c3cccs3)nc3cncnc32)cc1
28.9%: max response [8, 21]
11.5%: max response [8, 22]
inactive: Potency [17] > 11.4 µM | activity change, negative = inhibition [14] -19.3% | activity change, negative = inhibition [15] 0.0711% | activity, negative = inhibition [16] -0.243% | Potency [2] > 9.22 µM | Potency [3] > 46 µM | outcome [4] | activity change, negative = inhibition [8] -10.8% | Potency [9] | Potency [10] | Potency [12] | Potency [13]
active: Potency [1] 10 µM

Cc1noc(C)c1-c1cc(NCc2cccnc2)ncn1
inactive: Potency [17] > 11.4 µM | activity change, negative = inhibition [14] 2.04% | activity change, negative = inhibition [15] -0.73% | activity, negative = inhibition [16] 8.46% | Potency [2] > 46 µM | Potency [3] > 46 µM | outcome [4] | Potency [5] | activity change, negative = inhibition [18] 9.31% [at 2.29 µM] | activity change, negative = inhibition [8] 2.28% | Potency [12] | Potency [13]
5.59%: max response [8, 21]
active: Potency [1] 1 µM | Potency [9] 15.8 µM | Potency [10] 22.4 µM
6.22%: max response [8, 22]

Cc1noc(C)c1-c1cc(NC2CCNCC2)ncn1
-17.1%: max response [8, 21]
inactive: Potency [17] > 11.4 µM | activity change, negative = inhibition [14] 8.23% | activity change, negative = inhibition [15] 8.17% | activity, negative = inhibition [16] 5.01% | Potency [2] > 46 µM | Potency [3] > 46 µM | outcome [4] | activity change, negative = inhibition [18] 23.1% [at 2.29 µM] | Potency [19] | Potency [20] | activity change, negative = inhibition [8] 3.45% | Potency [9] | Potency [10] | Potency [12] | Potency [13]
-14.9%: max response [8, 22]
active: Potency [1] 0.126 µM

Cc1ccccc1-c1nccc(NCc2cccs2)n1
-2.46%: max response [8, 21]
inactive: activity change, negative = inhibition [14] -5.62% | activity change, negative = inhibition [15] 1.22% | activity, negative = inhibition [16] 3.98% | Potency [2] > 46 µM | Potency [3] > 46 µM | outcome [4] | Potency [5] | Potency [6] | activity change, negative = inhibition [8] 6.73% | Potency [9] | Potency [10] | Potency [11] | Potency [13]
6%: max response [8, 22]
active: Potency [1] 0.501 µM | Potency [19] 2 µM | Potency [20] 3.98 µM | Potency [12] 25.1 µM
